# Shown are actives, neighbours in structure and some others; about 2.1% of the full set was active somewhere.
# CF NFkB block = inhibitors of cystic fibrosis induced NF-kB; inhibition, % at 5 µM; KKLEB NF-kB-GFP reporter, PAF-induced, GFP fluorescence overnight; 360,000 tested, 0.86% active;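 active means at least 50% inhibition at 5 µM, scaled per plate between neutral and stimulator controls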;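 further: PAF is a Pseudomonas aeruginosa culture filtrate used as stimulus; plate controls were PAF-stimulated DMSO wells for no effect and unstimulated DMSO wells for full effect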
# PAX8 inh HTS = inhibitors of PAX8 transcriptional activity in RMG-I cells | RMG-I TPO-luciferase reporter, SteadyGlo, 24 h | inhibition, % at 12.6 µM | 360,000 tested, 1.2% active;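 active means mean replicate inhibition at least 60% with every replicate also reaching 60%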;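 further: luciferase light reporting Pax8 driven TPO promoter activity; plate controls were median of neutral control wells for no effect and mitoxantrone controls for full effect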
# HIF-2a inh = inhibitors of HIF-2a; 360,000 tested, 0.72% active; inhibition, % at 18.8 µM; AID 624352; 786-0 RCC cells HIF-2a reporter, luciferase luminescence, overnight;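 active means inhibition of the luminescence signal of 40% or more relative to plate controls, in a single-dose primary screen at 18.75 µM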
# EWS-Fli inh = EWS/Fli transcriptional activity inhibition. A673 NR0B1-luciferase reporter, viability-normalised. inhibition, % at 12.6 µM. 350,000 tested, 0.67% active. AID 651661;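 active means mean inhibition of at least 50% after viability correction, with every replicate also passing that limit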;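 further: firefly luciferase signal divided by Alamar Blue viability fluorescence both relative to DMSO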
# KKLEB cytotox = reduces viability of KKLEB cystic fibrosis airway cells; 360,000 tested, 0.36% active; AID 602141; activity change (cytotoxicity), % at 5 µM; KKLEB CF airway cells viability, ATPlite luminescence, overnight; stronger effect = lower value; cells stimulated with P. aeruginosa culture filtrate;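 active means corrected activity change at or below -50% at 5 µM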
# Active calls of the source: *; x = no result shown; ! = a repeat was not active.
SMILES,CF NFkB block,PAX8 inh HTS,HIF-2a inh,EWS-Fli inh,KKLEB cytotox
COc1cccc(C(NC(C)=O)c2ccc3cccnc3c2O)c1 (stereo unspecified),-10.1,69.0*,15.5,23.6,19.3
CCCCCC[n+]1ccccc1/C=C/c1ccc(N(C)C)cc1,-228.0,98.1*,-80.0,38.0,-22.6
COc1ccc(C2=NN(C(=O)COc3ncnc4ccccc34)C(c3ccco3)C2)cc1 (stereo unspecified),17.4,14.5,-0.4,-4.4,-20.9
CC(NC(=O)COC(=O)c1cc(NS(=O)(=O)c2ccc(Cl)c([N+](=O)[O-])c2)ccc1O)C1CC2CCC1C2 (stereo unspecified),-15.6,9.3,83.9*,x,3.9
CO[C@H]1CN(C)C(=O)c2cc(NS(C)(=O)=O)ccc2OC[C@H](C)N(Cc2ccccn2)C[C@H]1C,x,x,x,-0.5,x
N#C[C@@H]1[C@H](c2ccccc2-c2ccccc2)[C@@H](CO)N1C(=O)NC1CCCCC1,x,-4.2,x,1.5,x
N#Cc1ccsc1NC(=O)CCS(=O)(=O)c1ccccc1,18.6,64.1*,-12.8,-4.4,3.7
Cc1ccc(S(=O)(=O)N(C)C[C@H]2Oc3c(NC(=O)c4nc5ccccc5s4)cccc3C(=O)N([C@H](C)CO)C[C@@H]2C)cc1,x,x,x,13.8,x
C[C@@H]1CN([C@@H](C)CO)C(=O)Cc2cc(NC(=O)Cc3ccccc3)ccc2O[C@H]1CN(C)Cc1ccc(C(F)(F)F)cc1,x,70.4*,x,x,x
C[C@@H]1CN([C@@H](C)CO)C(=O)Cc2cc(NS(=O)(=O)c3ccccc3)ccc2O[C@@H]1CN(C)Cc1ccc(Cl)c(Cl)c1,x,31.1,x,8.7,x
Cc1sc2ncnc(N3CCC(C(=O)Nc4cc(Cl)ccc4Cl)CC3)c2c1C,-5.2,0.1,1.2,4.5,-8.6
CC(=O)c1ccc(-c2cnc3c(NC=O)cc(-c4ccc(C(=O)N5CCOCC5)cc4)cn23)cc1,38.9,36.9,35.6,-0.4,-17.4
COc1ccc(F)cc1-c1cc(NC=O)c2ncc(-c3cccc(C(=O)N(C)C)c3)n2c1,12.1,67.6*,12.0,15.1,-10.7
Cc1c(CCOC(=O)C23CC4CC(CC(C4)C2)C3)sc[n+]1CC#N,76.0*,29.5,1.3,45.6,-63.3*
COc1ccc(NC(=O)c2oc3ccccc3c2NC(=O)COc2ccccc2OC)c(OC)c1,54.4*,x,-15.7,x,-53.6*
COc1cccc(C#Cc2ccc([C@@H]3[C@H](CO)N4C(=O)CN(C(=O)c5ccccc5)C[C@@H]34)cc2)c1,x,69.1*,x,-1.8,x
CCOCCCNC1=C(Cl)C(=O)c2ccccc2C1=O,-0.5,24.6,30.5,-45.5,1.4
C[C@H](CO)N1C[C@H](C)[C@H](CN(C)Cc2ccc(Oc3ccccc3)cc2)Oc2ccc(NC(=O)Nc3ccc(C(F)(F)F)cc3)cc2C1=O,x,x,x,56.0*,x
C[C@H](CO)N1C[C@H](C)[C@H](CN(C)C(=O)Cc2ccccc2)OCCCC[C@H](C)Oc2ccc(NS(=O)(=O)c3ccc(Cl)cc3)cc2C1=O,x,67.4*,x,-8.8,x
O=C(C=Cc1ccccc1)c1c[nH]c2ccccc2c1=O,39.5,86.0*,-18.3,-24.1,-18.2
O=C1C=C(N(CCO)Cc2ccccc2)c2ccccc2C1=O,68.1*,x,-10.9,x,8.7
C[C@@H]1CN([C@H](C)CO)C(=O)c2ccccc2-c2ccccc2CO[C@@H]1CN(C)S(=O)(=O)c1ccc([N+](=O)[O-])cc1,x,2.9,x,-1.5,x
CCCC(=O)N1CCC2(CC1)CN(C(=O)CC)[C@@H](CO)c1c2c2ccc(OC)cc2n1C,x,x,x,-3.4,x
Cc1noc(C(=O)NCc2ccccc2)c1Cl,3.7,-3.5,-7.6,-6.1,-7.2
O=C(Nc1ccc(Cl)c(C(F)(F)F)c1)c1ccncc1,-45.0,12.1,-17.6,14.8,-6.4
SMILES,CF NFkB block,PAX8 inh HTS,HIF-2a inh,EWS-Fli inh,KKLEB cytotox
COc1cccc(Nc2nc(N)nc(CCl)n2)c1,34.6,97.0*,-71.6,58.6*,-7.8
Cc1ccc(S(=O)(=O)CC(CN2CCOCC2)N2CCOCC2)cc1 (stereo unspecified),-11.3,5.4,9.0,4.7,12.7
Cc1ccc(S(=O)(=O)Nc2ccc3c(c2)C(=O)N([C@H](C)CO)C[C@@H](C)[C@@H](CN(C)S(=O)(=O)c2cn(C)cn2)OCCCC[C@H](C)O3)cc1,x,-0.8,x,-9.7,x
CC(=O)NC[C@H]1[C@H](c2ccc(-c3ccccc3)cc2)[C@@H](CO)N1C(=O)C1CC1,x,-18.0,x,5.4,x
Cc1ccc(S(=O)(=O)Nc2ccc3c(c2)C(=O)N([C@H](C)CO)C[C@@H](C)[C@H](CN(C)C(=O)Nc2ccc(F)cc2)OCCCC[C@@H](C)O3)cc1,x,61.0*,x,12.2,x
CC1(C)CC(=O)C2=C(C1)OC(c1ccc(O)cc1)C(C#N)=C2N (stereo unspecified),-3.7,81.1*,4.3,9.7,3.8
CCCOc1ccc(/C(CC)=N/NC(=O)C2(C)CC2(Br)Br)cc1 (stereo unspecified),34.2,x,1.6,x,-51.6*
O=C(NCC[C@@H]1CC[C@@H](NS(=O)(=O)c2ccc(F)cc2)[C@@H](CO)O1)c1ccccc1F,x,x,x,-7.7,x
CCCN1[C@@H]2c3ccc(-c4cccc(F)c4)c(=O)n3C[C@@H]2[C@@H](CO)[C@@H]1C(=O)N[C@@H](C)c1ccccc1,x,x,x,10.0,x
O=C1NC(=NCc2ccccc2)S/C1=C/c1ccc(O)cc1,52.6*,27.5,9.9,x,-43.1
Cc1nn(Cc2ccc(Cl)cc2Cl)c(C)c1NC(=O)c1nn(C)cc1Cl,-16.3,x,10.1,x,3.4
Cc1ccc(-c2ccccc2[C@@H]2[C@@H](C#N)N(C(=O)NC3CCCC3)[C@H]2CO)cc1,x,x,x,0.8,x
N#C[C@@H]1[C@@H](c2ccccc2)[C@H](CO)N1C(=O)c1ccc2c(c1)OCO2,x,9.3,x,-0.2,x
O=C(Cc1cccnc1)N1CC2(C1)[C@H](c1ccccc1)[C@H](CO)N2C(=O)C1CCCC1,x,x,x,-15.9,x
CN(Cc1ccccc1)c1nc(N)c([N+](=O)[O-])c(NCc2ccccc2)n1,-18.2,x,5.2,x,0.6
CO[C@H]1CN(C)C(=O)c2cc(NC(=O)CC(F)(F)F)ccc2OC[C@@H](C)N(C(=O)C2CCOCC2)C[C@H]1C,x,-18.7,x,x,x
CCOc1cc(C(=S)N2CCCC2)ccc1O,10.6,9.5,16.7,-3.5,5.6
CN(C[C@H]1N[C@@H](CO)[C@@H]1c1ccc(-c2cccnc2)cc1)C(=O)c1ccccc1,x,98.3*,x,21.0,x
C[C@@H]1CN([C@H](C)CO)C(=O)Cc2cc(NC(=O)Cn3cnnn3)ccc2O[C@H]1CN(C)Cc1ccc(Oc2ccccc2)cc1,x,-4.9,x,7.3,x
CCOC(=O)c1ccc(NC(=O)Nc2nc3ccccc3s2)cc1,3.5,-12.2,2.5,-10.2,4.7
Nc1c(Cl)cnn(-c2ccccc2)c1=O,0.3,8.1,-4.5,-2.5,4.2
O=C(O)c1ccc(-c2ccc(-c3ccccc3)cc2)s1,2.5,x,69.7*,x,-2.8
O=C(CCCc1ccccc1)c1ccc2c(c1)OCCO2,-9.9,x,66.5*,86.4*,-56.9*
Cc1noc(C)c1S(=O)(=O)N(C)C[C@H]1OCCCC[C@@H](C)Oc2ccc(NS(=O)(=O)c3ccc(Cl)cc3)cc2C(=O)N([C@@H](C)CO)C[C@H]1C,x,76.4*,x,8.5,x
O=C(C[C@H]1C=C[C@H](NC(=O)CCN2CCCCC2)[C@@H](CO)O1)Nc1ccccc1,x,-10.9,x,8.6,x
COc1ccc2nc(SCC(=O)Nc3ccc4sc(C)nc4c3)c(C#N)cc2c1,16.7,x,-59.1,x,-61.6*
CCCNC(=O)Nc1ccc2c(c1)C(=O)N(C)C[C@@H](OC)[C@@H](C)CN(C(=O)C1CCCCC1)[C@H](C)CO2,x,-1.6,x,7.1,x

# Compound activity from PubChem.
